The list is not random: actives were taken first. Their share in the collection is about 6%.
Tau fibril ThT: inhibitors of human tau fibril formation, thioflavin T binding; P10636; recombinant tau K18 P301L, heparin-induced fibrillization, ThT fluorescence; Potency, µM (series often up to 57.4 µM), without a hit: top-dose activity, negative = inhibition, usual class: inhibitors; actives 2.1% (n = 270,000); note: nearly all actives have a fitted effect of over 55% in size
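Fibril formation assay: tau K18 P301L at 15 uM with trace Alexa 594 label, heparin inducer 20 uM, pH 7 sodium acetate buffer, 37 C for 6 hr; endpoint ThT signal.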
Tau FP inhib: tau fibrillization inhibition (FP); actives 0.39% (n = 280,000); K18 P301L tau heparin fibrillization, Alexa594 FP, 6 h; Potency, µM (series often up to 57.7 µM), without a hit: at the highest dose activity, negative = inhibition, usual class: inhibitors; note: nearly all actives have a fitted effect of over 55% in size
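Heparin (20 uM) drove fibril formation of recombinant tau K18 P301L, 15 uM unlabeled with 0.24 uM Alexa 594 label, for 6 hr at 37 C in 100 mM sodium acetate pH 7. Fluorescence polarization (555/632 nm) read 1 hr after 30 uM ThT.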
VDR inh: inhibitors of human vitamin D receptor; P11473; VDR-SRC2-3 peptide fluorescence polarization, 2 h; Potency, µM, for the others: max response, negative = inhibition, actives largely listed as inhibitors; actives 0.93% (n = 400,000); AID 504847
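FP read-out; VDR + SRC2-3 coactivator peptide; 23 nl compound by pintool; 2 h RT incubation; reagents held at 4 deg C, protected from light.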
Tau fluor cs: counter-screen for tau fibril formation inhibitors; AID 1463; tau K18 P301L Alexa594 fluorescence, heparin fibrillization; Potency, µM (titrated, usually from 57.7 µM), without a hit: at the top dose activity change, negative = decrease; actives 0.93% (n = 280,000); note: nearly all actives have a fitted effect of over 55% in size
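Human tau K18 P301L (15 uM unlabeled, 0.24 uM Alexa 594-labeled) in 100 mM sodium acetate pH 7 with 20 uM heparin, 6 hr at 37 C. ThT 30 uM added, 1 hr ambient; Alexa 594 FP and total fluorescence read at 555/632 nm.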
PLK1 PBD inh: inhibitors of human PLK1 polo-box domain binding | Plk1 PBD binding of FITC phosphopeptide, fluorescence polarization | Potency, µM, for inactives: max response, negative = inhibition, most hits filed as inhibitors | actives 2.8% (n = 360,000); note: series mostly up to about 57 µM; nearly all actives have a fitted effect of over 65% in size
Target sequence (P53350 whole entry, looked up, the tested form may be a part): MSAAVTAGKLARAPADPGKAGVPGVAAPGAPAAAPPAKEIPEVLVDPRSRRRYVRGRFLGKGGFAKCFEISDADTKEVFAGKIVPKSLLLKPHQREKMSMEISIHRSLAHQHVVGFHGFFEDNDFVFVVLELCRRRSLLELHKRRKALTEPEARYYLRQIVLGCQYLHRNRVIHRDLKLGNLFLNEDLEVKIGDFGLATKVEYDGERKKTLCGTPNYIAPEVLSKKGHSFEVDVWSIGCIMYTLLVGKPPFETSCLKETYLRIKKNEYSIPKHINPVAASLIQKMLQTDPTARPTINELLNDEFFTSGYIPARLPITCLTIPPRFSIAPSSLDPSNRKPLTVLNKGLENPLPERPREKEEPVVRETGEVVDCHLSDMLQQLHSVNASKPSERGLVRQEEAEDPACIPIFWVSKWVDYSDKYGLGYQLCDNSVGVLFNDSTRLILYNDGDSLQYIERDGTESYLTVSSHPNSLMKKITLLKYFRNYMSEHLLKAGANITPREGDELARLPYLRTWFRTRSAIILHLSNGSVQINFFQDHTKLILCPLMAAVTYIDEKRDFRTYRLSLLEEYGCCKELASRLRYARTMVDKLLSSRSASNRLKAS
Sfp PPTase inh: Sfp phosphopantetheinyl transferase inhibition; Q9F4F7; Biochemical Sfp PPTase activity, qHTS; Potency, µM, without a hit: largest response in the series, negative = inhibition, usual class: inhibitors; actives 3.5% (n = 310,000);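 note: the enzyme is Sfp with the accession as filed and its product quenches rhodamine fluorescence; 0% = enzyme reaction without inhibitor and -100% = no enzyme wells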
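Fluorescence-quenching assay with 15 nM Sfp, 5 uM rhodamine-CoA and 12.5 uM BHQ-2-labelled ybbR peptide in pH 7.6 Hepes/MgCl2 buffer. Enzyme was pre-incubated with compound for 15 min at room temperature. Rate was taken from the 30-min fluorescence change (525/598 nm).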
* = called active by the depositor; ? = inconclusive; nt = no result shown; ! = not confirmed by another sample; [ ] = dose if it differs, or a comment. Calls come from the whole dose curve; as a rule, active = well fitted curve in the direction sought with a large enough effect; inconclusive = small, poorly fitted or top-dose-only effect, or another doubt; inactive = no such curve, though single readings can be large; an effect the other way counts as inactive or inconclusive. Unless noted, % is set by controls: 0 for no effect and ±100 for the full control effect; potency is the fitted concentration of half-maximal effect.

SMILES | Tau fibril ThT | Tau FP inhib | VDR inh | Tau fluor cs | PLK1 PBD inh | Sfp PPTase inh
CCCCC/C=C\C/C=C\C/C=C\CCCCC(=O)O | -6% | 0% | 40µM*! | -2% | ? | 0%
Cc1nc2ccccc2c2c(N)c3ccccc3n12 | 10µM* | ? | ? | -23% | 12µM* | -1%
CCCC/C=C/[C@H](C)[C@@](C)(COC(=O)c1ccc(Br)cc1)Cc1ccccc1 | nt | nt | 4% | nt | nt | -3%
COCc1nnc(NC(=O)c2ccc(S(=O)(=O)N3CCCc4ccccc43)cc2)o1 | -4% | -11% | -6% | -11% | -12% | 24%
C=CCN(C(=O)c1csnn1)C(C(=O)NCc1ccc(F)cc1)c1cccs1 (stereo not drawn) | nt | nt | 3% | nt | -1% | 2%
CCC(N)(C(=O)O)c1ccc(C(=O)O)cc1 (stereo not drawn) | -2% | -1% | -3% | -6% | nt | 79µM*
CCc1ccc(Cn2c(CNS(=O)(=O)c3ccc(F)c(Cl)c3)nc3cccnc32)cc1 | 1% | -12% | 6% | -7% | nt | nt
CC1CC(C)CN(C(CCc2ccccc2)C(=O)NC2CCCCC2)C1 (stereo not drawn) | nt | nt | nt | nt | -3% | nt
CCC(=O)Nc1nc(=S)ss1 | ? | ? | 45µM* | -20% | 21µM* | 10µM*
Cc1ccc(-n2c(SCC(=O)O)nc3sc4c(c3c2=O)CCCC4)cc1 | -11% | 1% | 10% | 1% | -12% | 21%
C#CCCc1cscc1/C=[N+](\[O-])c1ccc(C(=O)OCC)cc1 | nt | nt | ? | nt | 7.5µM* | nt
CCN1C(=O)CC(Sc2ccccc2C(=O)O)C1=O (stereo not drawn) | -10% | -1% | -5% | -9% | -3% | 7%
CCOc1ccc(-n2c(=O)c3sc4ccccc4c3n(Cc3cccc(C)c3)c2=O)cc1 | 7% | -5% | 2% | 2% | nt | nt
Cc1[nH]c2ccccc2c1C(=O)COC(=O)c1c(-c2c(F)cccc2Cl)noc1C | 9% | 14µM* | -9% | ? | 3% | 8%
Cc1nnc(SCc2ccc([N+](=O)[O-])cc2)o1 | 2% | 0% | ? | 2% | 3.8µM* | -1%
CC(=O)c1cccc(NS(=O)(=O)c2ccc3[nH]c4c(c3c2)CCCCC4)c1 | -2% | 2% | 21% | 14µM*[quencher] | nt | nt
CCCCc1nc2c(c3c1C[C@H](C)OC3)CN(S(=O)(=O)c1c(C)noc1C)CC2 | -5%[11.5 µM] | 0%[11.6 µM] | nt | -7%[11.6 µM] | nt | 4%
Cc1ccc(NC(=S)Nc2cccnc2)c(S(=O)(=O)N2CCCCC2)c1 | 11% | 32µM* | 5% | ? | -9% | -29%
COc1ccc(-n2nnnc2C(c2ccccc2)N2CCN(C/C=C/c3ccccc3)CC2)cc1 (stereo not drawn) | nt | nt | nt | nt | -8% | nt
N#CCCN(C(=O)CSc1nc2nc(-c3cccs3)cc(C(F)(F)F)c2c(=O)[nH]1)c1ccccc1 | -14% | -2% | -1% | 1% | -25% | -10%
Cc1cc(C)cc(-n2c(SCC(=O)NC3CCCCC3)nc3c([nH]c4ccccc43)c2=O)c1 | -2% | 0% | 2% | -1% | nt | nt
COc1ccccc1NC(=O)c1cc2cc(Br)ccc2cc1O | nt | -6% | ? | 6.3µM*[quencher] | -27% | ?
CN(C)C(=O)c1sccc1Oc1ccc(F)cc1[N+](=O)[O-] | -14% | 4% | -11% | -14% | 24µM* | 18%
CN=C1S/C(=C\c2ccc(N3CCOCC3)c(F)c2)C(=O)N1C | ? | -2% | -4% | -22% | -1% | 21%
CCCNC(=O)c1ccc(-c2nc(CS(=O)(=O)c3ccc(C)cc3)c(C)o2)cc1 | 6% | 2% | 2% | 3% | nt | nt
SMILES | Tau fibril ThT | Tau FP inhib | VDR inh | Tau fluor cs | PLK1 PBD inh | Sfp PPTase inh
CC(=O)N=Cc1c(C)c(C#N)c(=O)n(C)c1O | ? | -10% | 6% | -19% | -18% | ?
COC/C=C/C1=CC2=CC(=O)C(C)(OC(=O)c3cnc4ccccc4n3)C(=O)C2=CN1CCN1CCOCC1 (stereo not drawn) | 16µM* | ? | 3% | ? | -12% | 3%
COC(=O)N1CCC2(CC1)CN(c1cccc(-c3ccccc3)c1)C2 | nt | nt | -13% | nt | nt | 79µM*
CC1=Nc2ccccc2/C1=C\c1nc(-c2ccccc2)oc1O | 5µM* | ? | 10% | 7.9µM*[quencher] | -7% | -4%
CCOC(=O)c1c(C)c(C(=O)NCc2ccco2)c(C)n1Cc1ccccc1 | -16% | 0% | ? | -11% | 27µM* | -7%
CCOC(=O)N1CCc2c(sc3c2C(=O)NC(c2ccc(N(C)C)cc2)N3)C1 (stereo not drawn) | 0.89µM* | -19% | -1% | -15% | nt | nt
Nc1cccc2c1C(=O)N(C(=O)c1cccc(S(=O)(=O)N3CCCCCC3)c1)C2=O | ? | 8% | ? | -8% | 3.2µM* | -17%
CN(C)NC(=S)NC1CCS(=O)(=O)C1 (stereo not drawn) | -6% | -3% | 18% | -8% | -1% | 79µM*
CCOC(=O)c1nnn(-c2ccc([N+](=O)[O-])cc2[N+](=O)[O-])c1C | -15% | 2% | -2% | -23% | -12% | 0%
O=C(NCCC(=O)N1CCNC1=O)OCc1ccccc1 | -1% | 4% | -10% | -3% | -13% | 50µM*
Cc1ccc(NC(=O)CN2C(=O)c3ccccc3Sc3ccc(C(=O)N4CCOCC4)cc32)cc1F | 8% | 0% | 9% | 5% | nt | nt
COC(=O)c1ccc2c(=O)n(CCCCCC(=O)N3CCN(c4cccc(C)c4C)CC3)c(=O)[nH]c2c1 | ? | -9% | 17% | -10% | nt | nt
Cc1[nH]nc(-c2ccc(O)cc2O)c1Oc1ccccc1 | -22% | 18% | 20% | 14µM*[quencher] | 1% | 17%
COc1cc(O)c2c(c1)OC(c1ccc(O)cc1)CC2=O (stereo not drawn) | ? | 7% | 50µM* | -14% | -9% | -1%
O=C(NCc1cccnc1)C1CC(c2ccccc2Cl)=NO1 (stereo not drawn) | nt | nt | -7% | nt | 27µM* | 11%

Compound activity as filed in PubChem BioAssay.
